tim10-1 inh: growth inhibitors of tim10-1 mutant yeast | S. cerevisiae tim10-1 ts strain growth, BacTiter-Glo, 24 h | inhibition, % at 20 µM | 330,000 compounds, 2.2% hits;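 active means inhibition of at least 40%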;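 further: mutant grown at 25 °C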
tim23-1 inh: inhibits growth of tim23-1 mutant yeast; inhibition, % at 20 µM; 330,000 compounds, 1.3% hits; S. cerevisiae tim23-1 growth, BacTiter-Glo luminescence, 24 h;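 active means growth inhibition of the mutant yeast at or above 50%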;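 further: temperature-sensitive mutant grown at 25 °C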
PfHsp90 yeast 2: growth inhibition of yeast expressing Plasmodium Hsp90; S. cerevisiae expressing PfHsp90, BacTiter-Glo ATP, 48 h; yeast lacking PDR1 and PDR3 efflux regulators; inhibition, % at 9.4 µM; 310,000 compounds, 0.32% hits;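 active means every replicate shows inhibition above about 80%, whatever the replicate mean, limit read from the data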
NALP1 yeast inh: inhibitors of NALP1 inflammasome in yeast; S. cerevisiae NALP1/ASC/caspase-1 growth, X-gal OD620, 72 h; inhibition, % at 10 µM; 280,000 compounds, 0.61% hits; AID 2071; in the data active means inhibition mostly above about 24%, no sharp cut-off; inactive means mostly below about 32%
TIM10 inh: TIM10 yeast growth inhibition; 330,000 compounds, 1.4% hits; S. cerevisiae TIM10 strain growth, BacTiter-Glo luminescence, 24 h; inhibition, % at 10 µM;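 active means inhibition of 40% or more at the single tested concentration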;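 further: wild-type TIM10 isogenic control strain grown at permissive 25 °C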
SKKanGAS inh: inhibitors of SKKanGAS S. pyogenes growth in kanamycin (SK-promoter or general growth effect). BacTiter-Glo, 6 h. inhibition, % at 7.5 µM. 300,000 compounds, 1.3% hits;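 active means mean replicate score, as percent of positive control median, at least 50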;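 further: strain carries kanamycin resistance gene driven by streptokinase promoter and grows in 40 µg/ml kanamycin; loss of luminescence reflects streptokinase promoter inhibition or plain growth inhibition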
A number is an active result; n = inactive; x = not tested or not shown; + = active, no number. Most compounds without a hit are left out; they make up all but 4.8% or so of the library.

SMILES	tim10-1 inh	tim23-1 inh	PfHsp90 yeast 2	NALP1 yeast inh	TIM10 inh	SKKanGAS inh
CCOc1ccc(/C=N/NC(=S)NC2CC3CC2C2C=CCC32)cc1 (stereo not drawn)	n	n	n	n	n	64
CC(C)N(Cc1ccccc1)C(=O)C1CCCN(c2ncnc3c2nc2n3CCCCC2)C1 (stereo not drawn)	n	n	n	n	n	n
CCc1ccc(C2NC(C(=O)O)CS2)cc1 (stereo not drawn)	x	x	x	50	x	x
Cc1ccc(-n2c(=O)c(C#N)cc3c(=O)n4cccc(C)c4nc32)cc1	n	n	n	37	n	n
CCCOc1ccc(/C=N/NC(=S)Nc2ccccc2[N+](=O)[O-])c(O)c1	x	x	x	n	x	102
Nc1ccccc1Sc1nc2ccccc2[nH]1	n	n	n	n	n	61
Cc1onc(-c2ccccc2)c1C(=O)NNC(=S)NC(=O)/C=C/c1ccccc1	n	n	n	n	n	50.8
CC(Oc1cccc(Cl)c1)C(=O)Nc1ccccc1N1CCCCC1 (stereo not drawn)	n	n	n	x	n	73
Cc1c(C(=O)Nc2ccc(Oc3ccccc3)cc2)sc2nc3n(c(=O)c12)CCC3	n	n	n	n	n	55.7
C=C(C)COc1ccc(-c2nc(N)ncc2-c2ccc(Cl)cc2)c(O)c1	n	n	n	n	n	99
CCC(=O)Nc1ccc(-c2ccc(NC(=O)CC)c(OC)c2)cc1OC	n	n	n	n	n	n
COc1ccc(C2=CC3=C(Br)C(=O)C(C)(OC(=O)c4ccco4)C(=O)C3=CO2)cc1 (stereo not drawn)	n	n	+	n	n	n
Cc1ccc(OCC(=O)NNC(=S)NC(=O)C(C)(C)C)c(Br)c1	n	n	105	n	n	90
COc1cc(C(=O)NCc2ccc(OCCN(C)C)cc2)cc(OC)c1OC	n	n	n	x	n	x
Cc1ccc(Nc2nc(-c3cccnc3)cs2)cc1Cl	n	n	n	n	n	n
CC(C)C(NC(=O)C(c1ccccc1)c1ccccc1)c1nc2ccccc2[nH]1 (stereo not drawn)	n	n	n	n	n	79
COCCn1c(SCC(=O)Nc2ccc(F)cc2)nc2c([nH]c3ccccc32)c1=O	n	n	n	n	n	51
COc1cccc(CN(CC2CCCO2)S(=O)(=O)c2ccc(-n3cnnn3)c(OC)c2)c1 (stereo not drawn)	n	n	n	n	n	n
O=C(COC(=O)c1cc(NS(=O)(=O)c2cccs2)ccc1O)Nc1ccccc1	n	n	n	x	n	n
Cc1ccc(C(=O)/C=C/c2ccc(-c3ccccc3[N+](=O)[O-])o2)cc1	n	n	n	n	n	n
CC(/C=C1\SC(=S)N(CCCC(=O)Nc2ccc(C(=O)O)c(O)c2)C1=O)=C\c1ccccc1	x	x	x	n	x	100
O=C(/C=C/c1cccs1)Nc1nccs1	n	n	n	n	n	n
Cc1cc(Nc2ccccc2C(=O)O)n(-c2cccc(Cl)c2)n1	n	n	n	n	n	n
CCC(O)C1CCN(C(=O)c2cc(COc3ccc4ncccc4c3)on2)CC1 (stereo not drawn)	n	n	n	n	n	n
CC(=O)NS(=O)(=O)c1ccc(N2C(=O)c3ccccc3C2=O)cc1	n	n	n	n	n	n
SMILES	tim10-1 inh	tim23-1 inh	PfHsp90 yeast 2	NALP1 yeast inh	TIM10 inh	SKKanGAS inh
CCOC(=O)C1=NN(C(=O)c2cccc(Br)c2)C(O)(C(C)(C)C)C1 (stereo not drawn)	n	n	x	n	n	90
Oc1ccc(F)c2cccnc12	n	n	n	n	n	n
COc1ccccc1-c1cn[nH]c1-c1ccc(OCc2ccc(F)cc2)cc1O	n	n	n	x	n	51
Cn1nnnc1SCC(=O)Nc1nc(-c2ccccc2)c(-c2ccccc2)o1	n	n	n	n	n	59
CCC(C)c1ccccc1NC(=O)COC(=O)CCc1cc(OC)c(OC)c(OC)c1 (stereo not drawn)	n	n	n	n	n	n
CCS(=O)(=O)c1ccc(N=Nc2ccc(O)c3ncccc23)c(OC)c1	n	n	n	n	n	n
O=C(Nc1ccc(N2CCOCC2)cc1)c1cnsn1	n	n	n	n	n	n
COc1ccc(C(=O)NC(=S)Nc2ccc(N3CCOCC3)c(Cl)c2)cc1[N+](=O)[O-]	n	n	n	n	n	68
O=C(O)COc1ccccc1C(Nc1cccnc1)c1cc(Cl)c2cccnc2c1O (stereo not drawn)	n	n	n	n	n	n
O=C(CSC(=S)N1CCCCC1)Nc1nc(-c2ccccc2)c(-c2ccccc2)o1	n	n	x	n	n	50
COc1cccc(COC(=O)c2sc3nc4n(c(=O)c3c2C)CCC4)c1OC	n	n	n	x	n	93.2
COc1ccc(C2(CNC(=O)c3ccc(N)cc3)CCCC2)cc1	n	n	n	42	n	n
COc1ccc(C2C3=C(N=C4SCC(=O)N42)c2ccccc2CC3)cc1 (stereo not drawn)	n	n	n	38	n	n
CC1(C)SC(=S)N(/N=C/c2ccccc2O)C1N(O)C(=O)Nc1ccccc1 (stereo not drawn)	n	n	n	n	n	n
CCOc1ccc(-c2nnc(NC(=O)c3ccc(OCC(C)C)c(OC)c3)o2)cc1	n	n	n	n	n	115
Cn1c(C(=O)N2CCN(c3ccc([N+](=O)[O-])cc3)CC2)cc2c(=O)[nH]c3ccccc3c21	x	x	n	n	x	75
COc1ccc(C(=O)N2CCCC(O)C2)cc1OC1CCN(C(C)C)CC1 (stereo not drawn)	n	n	n	n	n	n
CC1(NC(=O)NCc2ccco2)CCS(=O)(=O)C1 (stereo not drawn)	n	n	n	n	n	n
Cc1ccncc1C(N)=O	n	n	n	n	n	n
CC(NC(=O)c1ccc(Br)cc1)c1ccc2c(c1)CCCC2 (stereo not drawn)	n	n	105.0	n	n	n
Cc1ccc(C(=O)ONC(=O)c2ccc(Cl)cc2)cc1[N+](=O)[O-]	n	n	108	n	n	n
CC1=CC(=O)C(C(C)C)=C/C1=N/OS(=O)(=O)c1ccccc1	n	n	110	n	n	n
CCOC(=O)[C@H]1[C@H]2COc3ccc(Cl)cc3[C@@H]2N2C(=O)[C@H](C)NC(=O)[C@@]12C	x	x	n	x	x	x
COc1ccc(C(=O)NCCC2=CCCCC2)cc1[N+](=O)[O-]	n	n	n	35	n	n
N#C/C(=C(/O)c1ccc2c(c1)OCO2)c1nc2cc(C(F)(F)F)ccc2s1	n	n	n	n	n	52
COC(=O)c1sc(-c2ccc(C(C)(C)C)cc2)cc1NC(=O)c1ccccc1C(=O)O	n	n	n	x	n	54
Cc1ccc(Nc2nc(N)c([N+](=O)[O-])c(NCCO)n2)cc1C	n	n	n	x	n	n
CCCCC(c1nnnn1CC1CCCO1)N1CCN(c2cccc(C)c2C)CC1 (stereo not drawn)	n	n	x	n	n	n

Assay outcomes: PubChem, several laboratories
